# From PubChem BioAssay (NCI)
# About 83,000 compounds went through this panel and 20% of them were active in at least one assay; those are over-represented in the sample as a whole.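 Method: cells in 96-well plates; compound added at one concentration; 48 h incubation; percent growth measured; values under 10 scored active.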 A number with no mark means an inactive call. Activity calls are given as the source filed them.
# Assays:
# Test in all cases: NCI-60 one-dose screen, 48 h (100 = growth as untreated, 0 = no growth, -100 = all killed)
# Conditions in all cases: 10 µM unless noted
# [1] = system: HCT-15 colon
# [2] = system: HT29 colon
# [3] = system: SNB-75 CNS
# [4] = system: SNB-19 CNS
# [5] = system: U251 CNS
# [6] = system: PC-3 prostate
# [7] = system: SK-MEL-5 melanoma
# [8] = system: UACC-62 melanoma
# [9] = system: SK-MEL-28 melanoma
# [10] = system: SK-MEL-2 melanoma
# [11] = system: EKVX NSCLC
# [12] = system: SN12C renal
# [13] = system: UO-31 renal
# [14] = system: TK-10 renal
# [15] = system: ACHN renal
# [16] = system: CAKI-1 renal
# [17] = system: A498 renal
# [18] = system: CCRF-CEM leukemia
# [19] = system: MOLT-4 leukemia
# [20] = system: LOX IMVI melanoma
Compound,growth [1],growth [2],growth [3],growth [4],growth [5],growth [6],growth [7],growth [8],growth [9],growth [10] [%],growth [11] [%],growth [12],growth [13],growth [14],growth [15],growth [16],growth [17],growth [18] [%],growth [19],growth [20]
CC(C)NCC(O)COc1ccc(CCOCC2CC2)cc1 (stereo not drawn),107%,97.9%,99.3%,106%,99.4%,80%,95%,110%,118%,109,98.4,96.9%,76.9%,111%,109%,99.3%,90.7%,93.8,88.3%,–
Cc1ccc2nc(NC(=O)CSC(=S)N3CCN(Cc4ccccc4)CC3)sc2c1,-37% (active),-62.7% (active),-93.2% (active),-22.2% (active),-46.3% (active),-40.2% (active),-96.4% (active),–,-60% (active),–,72.5,-1% (active),-43.4% (active),-36.4% (active),-2.52% (active),-20.8% (active),-3.21% (active),–,6.71% (active),-41.3% (active)
O=C(N/N=C/c1ccc2c(c1)OCO2)c1cnn2c1NC(c1ccccc1)C2 (stereo not drawn),28%,26.7%,54.8%,62.9%,69.6%,50.2%,37.3%,32.7%,71.8%,–,–,73.7%,67.5%,70.3%,46%,21.1%,–,67.7,75.2%,26.4%
CCCCCCCC/C=C\CCCCCCCCOc1cccc(CC(=O)NCC[N+]2(C)CCOCC2)c1,96.7%,53.5%,49.9%,72.3%,51%,33.3%,99.8%,80.2%,102%,–,94.6,81.5%,82.1%,75.1%,94%,70.1%,–,61.6,72.1%,91.3%
O=C(c1ccc2ncc(-c3nc(NC4CC4)ncc3F)n2c1)N1CCOCC1,23.8%,26.4%,-21.6% (active),45.8%,28.6%,52.6%,-51.8% (active),16.9%,45.4%,–,49.2,30.1%,–,41.9%,0.254% (active),3.25% (active),-30.3% (active),19.5,16%,-0.283% (active)
N#Cc1c(O)c2c(c(O)c1C#N)C(=O)c1ccccc1C2=O,26.9%,0.694% (active),145%,70.8%,3.42% (active),14.3%,-73.1% (active),-17.3% (active),5.91% (active),–,87.3,0.389% (active),68.3%,87.5%,56.2%,85.7%,81.9%,24.4,–,–
N#CCCN1CCN(CCC#N)C1=S,106%,98.6%,95.6%,98.5%,101%,99.6%,110%,91.4%,122%,–,102,95.2%,–,98.1%,102%,86.4%,87.9%,111,103%,104%
FC(F)(F)Oc1ccc2c(c1)C[C@H]1C[C@@H](c3ccoc3)N2O1,95.1%,99.9%,99.5%,105%,94.5%,92.8%,115%,98.8%,108%,–,93.9,110%,100%,97.4%,94%,82.6%,93.2%,102,96.4%,91.8%
